The results in this text go back to PubChem BioAssay AID2685 (National Center for Advancing Translational Sciences (NCATS), 2010).

Molecules are shown by their SMILES. In all, about 320,000 compounds went through this assay and about 2,100 (0.66%) were called active. About 53% were inconclusive and are not listed. Calls come from the whole dose curve; as a rule, active = well fitted inhibition curve with a large enough effect in the signal ratio, with a control signal flat (not every such curve was filed as active); inconclusive = small, poorly fitted or top-dose-only effect, or effect the other way, or a change in a side signal; inactive = flat fitted curve, though single readings scatter; the % refers to the signal ratio. The full list was thinned out, with actives kept by preference.
Potency is the fitted concentration of half-maximal effect.

A short description of the experiment: qHTS Assay for Lipid Storage Modulators in Drosophila S3 Cells.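 For cell number change: cells counted by Cell Tracker Red CMTPX staining in the red channel.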 For lipid storage change, negative = inhibition: % is set by controls: 0 for no effect and ±100 for the full control effect. The settings on record: BODIPY lipid droplet fluorescence, 18-24 h, cells fed with added oleic acid; cell number change: measured here: cell count max response; series mostly up to 46.1 µM. In outline: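 Drosophila S3 cells loaded with oleic acid (400 uM, as added) and compounds at several concentrations; lipid droplets imaged by 488-nm laser-scanning cytometry, 500–530 nm intensity and object ratio to cell channel. Percent activity normalized to 20 uM Triacsin C.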
On to `Cc1c(OCC(=O)NCC(O)c2ccccc2)ccc2c3c(c(=O)oc12)CCCC3` (stereo unspecified), for which the Potency result was “inactive” and the cell number change worked out at -19.4%.
With `Cc1cc(=O)oc2cc(OC(C)C(=O)NCCCn3ccnc3)ccc12` (stereo unspecified), the Potency result is “inactive” and the cell number change is 5.93%.
Take `Nc1nc(-c2ccccc2)nn1C(=O)c1ccco1`: the Potency entry is “inactive” and the cell number change is -9.73%.
With `O=C(O)CCCC(=O)Nc1nc(-c2ccc(F)cc2)cs1`, the Potency entry was “inactive”.
The same measure, in the same setting: next, `COc1ccc(S(=O)(=O)N(C)c2ccc(C(=O)N3CCCCC3)cc2)cc1`: “inactive”.
As to `Nc1c(C(=O)NC2CCCCC2)nsc1C(=O)OCC(=O)NC1CCCCC1`, the Potency entry was “inactive” and the cell number change is -16.5%.
Consider `C/C(=N\O)c1c(O)cc(-c2ccccc2)n(-c2ccccc2)c1=O`, for which the Potency result was “inactive” and the cell number change was 13.2%.
Take `COc1ccc(CNC(=O)C(c2cccc(C)c2)N(C(=O)c2csnn2)C2CC2)cc1` (stereo unspecified): the Potency was 2.06 µM (active) and the cell number change is 16.2%.
With `Nc1c(C(=O)NCC2CCCO2)sc2nc3c(c(-c4ccco4)c12)CC/C3=C\c1ccco1` (stereo unspecified), the Potency is 8.2 µM (active) and the cell number change stood at 3.45%.
Consider `CCn1c(=NC(=O)c2ccc(S(=O)(=O)N3CCOCC3)cc2)sc2cccc(OC)c21`, for which the Potency is 16.4 µM (active) and the cell number change turned out to be 4.06%.
With `Cc1cc(C)c(S(=O)(=O)N2CCN(C(=O)N3CCOCC3)CC2)c(C)c1`, the Potency was 3.66 µM (active) and the cell number change is -4.21%.
As for `Cc1ccc(NS(=O)(=O)c2ccc3c(c2)N(C)CCO3)cc1`, the Potency entry is “inactive” and the cell number change was 5.66%.
Turning to `O=C(O)c1ccc(NS(=O)(=O)c2ccc(N3CCCC3)c([N+](=O)[O-])c2)cc1`, the Potency entry was “inactive” and the cell number change amounted to 8.51%.
With `COc1cccc(C(=O)Nc2nnc(-c3ccccc3)s2)c1`, the Potency result is “inactive” and the cell number change is 0.556%.
Consider `Cc1ccc(-c2csc(NC(=O)C3=COCCO3)n2)cc1`, for which the Potency result is “inactive” and the cell number change is -0.453%.
Consider `CC1CC1C(=O)OCC(=O)NCc1ccccc1Cl` (stereo unspecified), for which the Potency is 32.6 µM (active) and the cell number change amounted to -18.4%.
`CCCS(=O)(=O)C/C(N)=N/OC(=O)c1ccccc1Cl`: the Potency result was “inactive” and the cell number change is -2.12%.
As to `Cc1cc(C)cc(C(=O)Nc2cc3c4c(c2)CC(=O)N4CCC3)c1`, the cell number change was found to be -11.8% and the lipid storage change, negative = inhibition was -15.8% [at 0.0737 µM] (inactive).
In the case of `Cc1nn(CC(=O)NCc2cccnc2)c(C)c1[N+](=O)[O-]`, the Potency entry was “inactive” and the cell number change is 15.3%.
On the same counts, the results for `O=C(CCS(=O)(=O)c1ccc(F)cc1)Nc1nc(-c2ccncc2)cs1` are “inactive” and -16.7%.
With `Cc1ccc(-n2nc3c(c2NC(=O)C2CCCC2)CS(=O)(=O)C3)cc1`, the Potency entry is “inactive” and the cell number change turned out to be -12.8%.
On the same counts, the results for `O=C(N/N=C/c1c[nH]c2ccccc12)c1ccn(Cc2ccc(Cl)cc2Cl)n1` are “inactive” and -11.1%.
Regarding `COC(CNC(=O)c1ccc(N2CCc3ccccc32)c([N+](=O)[O-])c1)OC`, the Potency was 20.6 µM (active) and the cell number change is -26.9%.
In the case of `CC1CCN(CCCCOc2ccccc2F)CC1`, the Potency result is “inactive” and the cell number change stood at 12.3%.
In the case of `Clc1ccc(N2CCN(c3cnc4ccccc4n3)CC2)cc1`, the Potency entry is “inactive” and the cell number change amounted to -5.19%.
For `Cc1ccc(S(=O)(=O)N2CCCCC2CCNC(=O)C(=O)NC2CCCC2)cc1` (stereo unspecified) the same measures were 0.184 µM (active) and -16.3%.
As for `COC(=O)/C=C/C(=O)Nc1cccnc1`, the Potency entry is “inactive” and the cell number change came to -5.59%.
On the same counts, the results for `CCN(CC)CCCNc1oc(-c2ccc(OC)c(OC)c2)nc1C#N` are “inactive” and 24.5%.
On the same counts, the results for `O=C(OCC(=O)N1CCCC1=O)c1nc(Cl)c(Cl)c(Cl)c1Cl` are 7.08 µM (active) and -29%.
Take `CCCCC1CCC(c2nc(-c3cccnc3)no2)CC1` (stereo unspecified): the Potency entry was “inactive” and the cell number change was -3.76%.
As to `CC(C)(C)c1ccc(NC(=O)c2cc[n+]([O-])cc2)cc1`, the Potency entry was “inactive” and the cell number change amounted to 27.8%.
Take `COCCNC(=O)CN1C(=O)NC2(CCCc3cc(OC)ccc32)C1=O` (stereo unspecified): the Potency result is “inactive”.
Take `Cc1ccc(Nc2nc(C(=O)N3CCC(C(=O)NCCN4CCOCC4)CC3)cs2)cc1`: the Potency entry is “inactive”.
Take `COc1ccc(CC(=O)NC2CC2)cc1OC`: the Potency result was “inactive” and the cell number change came out at 20.4%.
For `CCCNC(=O)c1cn(CC)c2cc(N3CCN(C(=O)c4ccco4)CC3)c(F)cc2c1=O` the same measures were 16.4 µM (active) and -23.8%.
For `COc1ccc(S(=O)(=O)CCC(=O)Nc2ccc(OC)cc2OC)cc1` the same measures were “inactive” and -8.69%.
For `COc1cc(/C=C2\SC(=S)N(CCC(=O)Nc3ccccc3)C2=O)cc(OC)c1OC`, the cell number change was 15% and the lipid storage change, negative = inhibition is -5.12% [at 9.22 µM] (inactive).
On to `COc1cc(C)c(Cl)cc1S(=O)(=O)NCc1ccncc1`, for which the Potency result was “inactive” and the cell number change worked out at -7.29%.
Turning to `COC(=O)c1ccc(Cc2ccccc2)o1`, the Potency is 25.9 µM (active) and the cell number change was 0.155%.
With `Cc1ccc(/C=C/S(=O)(=O)NCCC(=O)NCc2ccc(F)cc2)cc1`, the Potency was 13 µM (active) and the cell number change was -6.87%.
On to `CCOC(CCn1c(SCC(=O)NC2CCCC2)nc2ccccc2c1=O)OCC`, for which the Potency entry was “inactive” and the cell number change is 7.57%.
For the molecule `CN(c1ccccc1)S(=O)(=O)c1cccc(NC(=O)CN2CCc3ccccc3C2)c1`, the Potency entry is “inactive”.
As to `O=C(NCc1ccccc1)c1cc(-c2cccc(O)c2)on1`, the Potency result was “inactive” and the cell number change amounted to 9.36%.
As to `Cc1ccc(SC(C)C(=O)Nc2c(C)n(C)n(-c3ccccc3)c2=O)cc1` (stereo unspecified), the Potency entry is “inactive”.
As for `COCC(=O)Nc1cc(=O)n(C)c(=O)n1C`, the Potency result was “inactive”.
Still for that read-out and setting: with `CCCC(C)c1nnc(NC(=O)C2CCCO2)s1` (stereo unspecified) the entry was “inactive”.
Turning to `CCOC(=O)C(C)(C)N(Cc1ccc(Cl)cc1)S(=O)(=O)c1ccc(Cl)c([N+](=O)[O-])c1`, the Potency entry is “inactive” and the cell number change was 5.39%.
